Assay results reported in PubChem BioAssay (Tox21).
Calls of active or inactive are those of the source. A call without a number means that no potency is given here. Calls come from the whole dose curve.

Each compound was assayed against Acetylcholinesterase (Homo sapiens) (UniProt P22303) (assay: Acetylcholinesterase (AChE) small molecule antagonists: enzyme-based qHTS assay (AID 1347397; note: nearly all actives have a fitted effect of over 55% in size)). Conditions: Potency: AChE enzyme activity inhibition; outcome: AChE enzyme activity inhibition; series mostly up to 115 µM.
Procedure, shortened: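 rhAChE 50 mU/mL (dispensed) + cpd or DMSO, 30 min RT; add DTNB/acetylthiocholine cocktail, 10 min RT; colorimetric thiocholine readout. qHTS, 1536-well format.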

Chain of Acetylcholinesterase (Homo sapiens) (P22303 whole entry, looked up): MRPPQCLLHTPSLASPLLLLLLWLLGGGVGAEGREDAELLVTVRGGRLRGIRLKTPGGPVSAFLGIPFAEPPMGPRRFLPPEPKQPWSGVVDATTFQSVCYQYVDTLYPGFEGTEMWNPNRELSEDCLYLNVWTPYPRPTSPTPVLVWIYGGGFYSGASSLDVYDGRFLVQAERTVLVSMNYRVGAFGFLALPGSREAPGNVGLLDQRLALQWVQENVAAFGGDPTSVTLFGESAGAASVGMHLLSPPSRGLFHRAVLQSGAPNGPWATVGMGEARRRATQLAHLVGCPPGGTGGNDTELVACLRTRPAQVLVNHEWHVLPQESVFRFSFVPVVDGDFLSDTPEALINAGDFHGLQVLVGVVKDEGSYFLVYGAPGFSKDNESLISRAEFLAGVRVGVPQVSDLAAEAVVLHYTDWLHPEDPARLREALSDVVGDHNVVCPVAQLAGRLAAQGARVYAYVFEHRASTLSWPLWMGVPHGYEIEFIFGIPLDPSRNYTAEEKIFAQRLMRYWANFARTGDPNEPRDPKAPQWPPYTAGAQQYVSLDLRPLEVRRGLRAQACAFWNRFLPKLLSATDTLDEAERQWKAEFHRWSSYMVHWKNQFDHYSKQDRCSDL

| Structure (SMILES) | Potency | activity change, negative = inhibition |
| --- | --- | --- |
| CCCCC(CC)COC(=O)COc1cc(Cl)c(Cl)cc1Cl (stereo not given) | inactive | – |
| COc1cccc(CCc2ccccc2OCC(CN(C)C)OC(=O)CCC(=O)O)c1 (stereo not given) | inactive | – |
| CCCCCCCCCCC=CC1CC(=O)OC1=O (stereo not given) | inactive | – |
| O=C(O)[C@@H](O)[C@H](O)[C@H](O)[C@@H](O)C(=O)O | inactive | – |
| CN1CCN(C(c2ccccc2)c2ccccc2)CC1 | inactive | – |
| Cc1cccc(NC(=S)N(C)C)c1 | inactive | – |
| CN1CCN(C2Cc3ccccc3Sc3ccc(Cl)cc32)CC1 (stereo not given) | inactive | – |
| CC/C=C(\C)C=O | inactive | – |
| CC(=O)NCCCS(=O)(=O)O | inactive | – |
| Cc1cc2cc3c(C)cc(=O)oc3c(C)c2o1 | inactive | – |
| O=C(O)c1ccccc1-n1cc(C(=O)O)c(=O)c2cc(Nc3c(F)cc(F)cc3Cl)c(Cl)cc21 | inactive | – |
| CCc1cccc(CC)c1 | inactive | – |
| O=Cc1ccc(C(=O)O)cc1 | inactive | – |
| Cc1ccccc1C(=O)N1CC/C(=N\OS(=O)(=O)O)c2ccc(Cl)cc21 | inactive | – |
| CN1CC(=O)NC1=N | inactive | – |
| Nc1ccc(Oc2ccc(Cl)cc2)cc1 | inactive | – |
| O=C(O)P(=O)(O)O | inactive | – |
| CCN(CC)S(=O)(=O)c1ccc(C(=O)O)cc1 | inactive | – |
| NC(CSCC(=O)O)C(=O)O (stereo not given) | inactive | – |
| CC(C)N(C)C | inactive | – |

| Structure (SMILES) | Potency | activity change, negative = inhibition |
| --- | --- | --- |
| CCCCCCCCCCCCCC(=O)OCC | inactive | – |
| CCO[Si](C)(CCCOCC1CO1)OCC (stereo not given) | inactive | – |
| CC(=O)O[C@]1(C(C)=O)CC[C@H]2[C@@H]3C=C(Cl)C4=CC(=O)CC[C@]4(C)[C@H]3CC[C@@]21C | inactive | – |
| Cc1ncc(COP(=O)(O)O)c(C=O)c1O | inactive | – |
| CN(C)C | inactive | – |
| CCCCCCCCCCN | inactive | – |
| Cc1occc(=O)c1O | inactive | – |
| COc1cc(Cl)ccc1Cl | inactive | – |
| Cc1cccc2cccnc12 | inactive | – |
| C=C(C)C(=O)OCCCCCCCCCCCCCCCCCC | – | 0.946% [at 23.6 µM] (inactive) |
| CCOc1cccc(-n2cc(C(=O)N3CCN(c4cc(C(=O)O)c5ccccc5c4)CC3)nc2-c2ccc(C)cc2)c1 | inactive | – |
| Nc1ccc(S(=O)(=O)Nc2ccc(Cl)nn2)cc1 | inactive | – |
| CC(C)c1cccc(C(C)C)c1N | inactive | – |
| C/C(=N\O)[C@@H](C)NCC(C)(C)CN[C@H](C)/C(C)=N/O | inactive | – |
| CCN(CC)c1ccc2c(C)cc(=O)oc2c1 | inactive | – |
| Cc1cn([C@H]2C[C@H](N=[N+]=[N-])[C@@H](CO)O2)c(=O)[nH]c1=O | inactive | – |
| O=C(O)c1ccc(OCCN2CCCCC2)cc1 | inactive | – |
| COc1cccc(OC)c1O | inactive | – |
| Cn1c(N)nc2nc[nH]c2c1=O | inactive | – |
| O=C1CCCCCCCCCCCCCCO1 | inactive | – |
